High-throughput results deposited in PubChem by several laboratories.
The list is not random: actives were taken first. Their share in the collection is about 1.5%.
PrP UTR inh = suppresses PrP 5' UTR mRNA reporter expression; 340,000 tested, 0.35% active; AID 488862; cell-based PrP 5' UTR mRNA reporter, plate reader; inhibition, % (test concentration not listed); in the data active = inhibition above about 52%; also: 0 = median of the neutral control wells
VHR inh abs = blocks human VHR1 dual specificity phosphatase; P51452; recombinant VHR phosphatase, pNPP absorbance; inhibition, % at 13.3 µM; 290,000 tested, 0.52% active; AID 1654; in the data active = inhibition above about 50%
Target sequence (P51452 whole entry, looked up): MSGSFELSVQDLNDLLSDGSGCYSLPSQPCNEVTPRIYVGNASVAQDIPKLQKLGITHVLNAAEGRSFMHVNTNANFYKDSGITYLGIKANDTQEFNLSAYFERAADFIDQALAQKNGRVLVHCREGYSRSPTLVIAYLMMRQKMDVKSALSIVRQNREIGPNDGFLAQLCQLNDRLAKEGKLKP
MazF activator = increases E. coli MazEF RNase cleavage of RNA; activation, % at 20 µM; P0AE70; 350,000 tested, 0.32% active; FAM/BHQ RNA-DNA oligo cleavage fluorescence, 5 h; AID 504720; in the data active = activation above about 50%
Target sequence (P0AE70 whole entry, looked up): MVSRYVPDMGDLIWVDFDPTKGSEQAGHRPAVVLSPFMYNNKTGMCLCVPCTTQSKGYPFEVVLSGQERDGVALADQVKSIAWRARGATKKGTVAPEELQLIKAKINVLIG
Mtb hypoxia inh = Mtb hypoxia fluorescent reporter inhibition | 300,000 tested, 0.1% active | M. tuberculosis hypoxia-regulated fluorescent reporter, fluorescence | fluorescence inhibition, % (concentration not given with the values); in the data active = fluorescence inhibition mostly above about 23%, no sharp cut-off; inactive = mostly below about 17%
PrPC TRFRET = cell surface PrPC inhibition, primary TR-FRET screen. TR-FRET read-out. 370,000 tested, 0.43% active. P04156. inhibition, % at 13.8 µM. AID 720596; in the data active = inhibition above about 24%; also: 0% = median of the test wells and 100% = reference compound wells
3CLpro inhibitor = SARS-CoV 3CLpro protease inhibition; P0C6X7; recombinant SARS-CoV 3CLpro, quenched FRET peptide cleavage; inhibition, % at 6 µM; 290,000 tested, 0.14% active; in the data active = inhibition above about 12%
* hit, by the source's call.

For CCN1CCN(CCCNC(=O)c2ccc(NC(=O)C3=CSCCO3)cc2)CC1 the results were PrP UTR inh -11.5, VHR inh abs 52.5*, MazF activator -4.8, Mtb hypoxia inh -14.6, PrPC TRFRET -2.0 and 3CLpro inhibitor 0.8.
`CC1(C)C2CC=C(C=NNC(=S)Nc3cccnc3)C1C2` (stereo unspecified) gave Mtb hypoxia inh -11.0.
For Cc1cc(-c2ccccc2)nc(NN=Cc2ccc(O)cc2)n1 the results were Mtb hypoxia inh 4.6.
For O=C(Nc1ccccc1)c1cn2ccccc2n1 the results were PrP UTR inh 30.9, VHR inh abs 31.3, MazF activator 0.0, Mtb hypoxia inh 5.1, PrPC TRFRET -6.5 and 3CLpro inhibitor -3.4.
Cc1nn(C(C)C(=O)NN=Cc2ccc(N(C)C)cc2)c(C)c1[N+](=O)[O-] (stereo unspecified) was read as Mtb hypoxia inh -5.4.
For CN(C)c1ccc(N=Cc2nc(-c3ccccc3)oc2OC(=O)c2ccccc2)cc1 the results were PrP UTR inh -87.5, VHR inh abs -4.7, MazF activator 353.6*, Mtb hypoxia inh -4.2, PrPC TRFRET -3.0 and 3CLpro inhibitor -2.5.
Screening O=C(O)Cn1cc(/C=C2\C(=O)NC(=O)N(c3ccc(Cl)cc3)C2=O)c2ccccc21 returned PrP UTR inh -15.1, VHR inh abs 7.2, MazF activator -86.5, Mtb hypoxia inh 5.4, PrPC TRFRET 1.2 and 3CLpro inhibitor 3.7.
For CCOC(=O)c1cnc(Nc2nc3ccccc3o2)nc1CN1CCN(c2ccccc2)CC1 the results were 3CLpro inhibitor -4.1.
COc1ccccc1Oc1ccnc2cc(Cl)ccc12 was read as PrP UTR inh 9.5, VHR inh abs 57.6*, MazF activator -20.7, Mtb hypoxia inh -4.9, PrPC TRFRET 3.1 and 3CLpro inhibitor -0.7.
Screening COc1cccc(/C=C2\SC(=O)N(CC(=O)NC3CCS(=O)(=O)C3)C2=O)c1 (stereo unspecified) returned PrP UTR inh -0.3, VHR inh abs 59.8*, MazF activator 15.9, Mtb hypoxia inh -13.0, PrPC TRFRET -15.1 and 3CLpro inhibitor -5.7.
Screening Cc1c(C(=O)O)oc2c(F)cccc12 returned PrP UTR inh -18.9, VHR inh abs 37.1, MazF activator -5.9, Mtb hypoxia inh 7.2, PrPC TRFRET -1.7 and 3CLpro inhibitor 1.9.
For CCN(CC)c1ccc(/C=N/Nc2nc3ccccc3[nH]2)cc1 the results were PrP UTR inh -69.3, VHR inh abs 4.4, MazF activator 23.2, PrPC TRFRET 37.3* and 3CLpro inhibitor -0.1.
Screening Cc1cnc(C(=O)OCc2ccc(Br)cc2F)cn1 returned PrP UTR inh -27.4, VHR inh abs 57.6*, MazF activator 1.5, Mtb hypoxia inh -9.8, PrPC TRFRET -7.4 and 3CLpro inhibitor -1.8.
Screening CN(C)CCCNc1ccc(-c2n[nH]c(=O)c3ccccc23)cc1[N+](=O)[O-] returned PrP UTR inh -23.9, VHR inh abs 55.0*, MazF activator 13.4, Mtb hypoxia inh 3.3, PrPC TRFRET -42.4 and 3CLpro inhibitor -0.7.
Screening COc1ccccc1N1CCN(N=C/C=C/c2ccccc2[N+](=O)[O-])CC1 returned Mtb hypoxia inh -3.4.
`CCOC(=O)C1C2COc3ccccc3C2N2C(=O)CNC(=O)[C@@]12C` (stereo partly specified) gave Mtb hypoxia inh 7.2.
`CN(C)c1ccc(N/C=C/C(=O)c2ccccc2)cc1` gave PrP UTR inh 51.1, VHR inh abs -14.8, MazF activator 153.8*, Mtb hypoxia inh 6.9, PrPC TRFRET -18.2 and 3CLpro inhibitor -0.2.
For O=C(COc1ccccc1)N=C1SC2CS(=O)(=O)CC2N1Cc1ccccc1 (stereo unspecified) the results were PrP UTR inh -5.4, VHR inh abs 59.8*, MazF activator 3.4, Mtb hypoxia inh 7.8, PrPC TRFRET -2.3 and 3CLpro inhibitor 2.0.
`O=C(Nc1ccccc1-c1nc2ccccc2[nH]1)c1ccc(S(=O)(=O)N2CCCCC2)cc1` gave PrP UTR inh -25.7, VHR inh abs 50.3*, MazF activator 3.2, Mtb hypoxia inh 0.5, PrPC TRFRET -3.5 and 3CLpro inhibitor -1.2.
For Cc1ccccc1CN1CC2CC(c3cn[nH]c3-c3ccc(F)cc3)N3CCC[C@@]23C1=O (stereo partly specified) the results were Mtb hypoxia inh 4.6.
`Cc1ccc(C)c(NC(=O)CSc2nc3ccccc3nc2N2CCOCC2)c1` gave PrP UTR inh -6.8, VHR inh abs -2.4, MazF activator -11.7, Mtb hypoxia inh 5.5, PrPC TRFRET 4.4 and 3CLpro inhibitor -2.6.
`CCCC(C(=O)O)N1C(=O)C(=C2C(=O)N(C)c3ccccc32)SC1=S` (stereo unspecified) gave Mtb hypoxia inh 13.8.
C[C@@]12CCC3[C@@](CCC4[C@@]3(C)CCC[C@@]4(C)C(=O)O)(CC1NCc1ccccc1)C2 (stereo partly specified) was read as Mtb hypoxia inh 11.7.
For CCOC(=O)C1=C(C)N=c2sc(=Cc3cccc([N+](=O)[O-])c3O)c(=O)n2C1c1ccc(OC)cc1OC (stereo unspecified) the results were Mtb hypoxia inh 40.6*.
Cc1ccccc1Cc1c(C)nc2nc(SCC(=O)NCCCN3CCCCC3)nn2c1C was read as PrP UTR inh -10.1, VHR inh abs 57.6*, MazF activator 10.5, Mtb hypoxia inh -3.0 and 3CLpro inhibitor 2.4.
Screening O=C(NCCOc1ccc(F)cc1)C1CCC(=O)N(CCc2ccccn2)C1 (stereo unspecified) returned PrP UTR inh 1.2, VHR inh abs 57.1*, MazF activator 4.6, Mtb hypoxia inh -9.9, PrPC TRFRET -2.6 and 3CLpro inhibitor -4.7.
Screening COc1ccc(CC2CN3C(=NCC3Cc3ccc(O)cc3)N2CCNC(=O)c2ccc(C)c(Br)c2)cc1 (stereo unspecified) returned Mtb hypoxia inh -12.7.
O=C(NCc1nc2ccccc2[nH]1)C1=CC(c2ccc3c(c2)OCO3)CC(OCc2ccc(CO)cc2)O1 (stereo unspecified) was read as Mtb hypoxia inh 7.2.
`C=C1C(=O)O[C@@H]2C[C@@H](C)[C@@H]3C4OC4C(=O)[C@@]3(C)[C@@H](O)[C@H]12` (stereo partly specified) gave PrP UTR inh -58.3, VHR inh abs -4.1, MazF activator 8.9 and PrPC TRFRET 36.1*.
For O=C1C(=C(I)I)c2ccccc2-c2ccccc21 the results were PrP UTR inh -40.1, MazF activator -15.0 and PrPC TRFRET 3.6.
`Cn1nc(-c2ccc(C(=O)Nc3cccc(Cl)c3)cc2)c2ccccc2c1=O` gave PrP UTR inh -20.8, VHR inh abs 9.9, MazF activator 101.0*, Mtb hypoxia inh -2.3, PrPC TRFRET -7.5 and 3CLpro inhibitor -1.1.
